Assay outcomes (PubChem BioAssay)
PHOSPHO1 block: PHOSPHO1 (human) inhibition | recombinant PHOSPHO1, absorbance phosphatase assay | inhibition, % at 13.3 µM | 290,000 tested, 1.1% active | Q8TCT1 | AID 1565; in the data active = inhibition above about 60%
Target sequence (Q8TCT1 whole entry, looked up): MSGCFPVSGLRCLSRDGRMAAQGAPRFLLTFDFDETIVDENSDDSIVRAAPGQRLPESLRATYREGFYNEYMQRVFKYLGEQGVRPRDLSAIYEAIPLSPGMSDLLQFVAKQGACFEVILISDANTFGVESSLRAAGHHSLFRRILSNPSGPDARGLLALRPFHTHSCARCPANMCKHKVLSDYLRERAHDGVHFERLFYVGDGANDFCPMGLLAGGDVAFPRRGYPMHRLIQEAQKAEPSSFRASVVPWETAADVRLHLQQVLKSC
PABP FP inh: PABP-poly(A) binding inhibition; PABP-poly(A) RNA binding, fluorescence polarization; 290,000 tested, 1% active; calls only at 35 µM;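 also: calls also rest on retests at 20 µM and on dose response follow-up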
ABCB6 inh 2: blocks the human ABCB6 transporter; fluorescence ratio to DMSO, % at 10 µM; 360,000 tested, 0.19% active; Q9NP58; K562-ABCB6 porphyrin accumulation, flow cytometry, 1 h; hits give low values;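 active = fluorescence ratio to DMSO below 75%, the collection mean minus 3 SD; inconclusive = too few cells collected in the well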;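 also: signal is porphyrin accumulated inside mitochondria; 100% equals median channel fluorescence of DMSO control wells; lower ratio means ABCB6 inhibition with less porphyrin fluorescence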
eIF4H FP inh: inhibitors of RNA binding by human eIF4H; AID 2012; eIF4H fluorescence polarization binding assay; 290,000 tested, 0.94% active; Q15056; inhibition, % at 35 µM;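 also: calls also rest on retests at 20 µM and on dose response follow-up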
PABP1 MLLE inh: inhibitors of microRNA-mediated deadenylation, human PABP1 MLLE binding | P11940 | GST-MLLE / FITC-PAM2 fluorescence polarization | inhibition, % at 20 µM | 360,000 tested, 0.36% active | AID 588489; in the data active = inhibition above about 35%, passing the limit was not always enough;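 also: plate controls were DMSO wells with GST-MLLE for no effect and wells lacking GST-MLLE protein for full effect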
AI-2 QS modul: Vibrio harveyi AI-2 quorum sensing modulation; Vibrio harveyi JMH597 AI-2 luminescence/OD600 ratio, 9 h; hits give low values; strain lacks LuxN and CqsS sensors; 0 = neutral-control median; activity change, % at 7.5 µM; 300,000 tested, 0.4% active; AID 2094; in the data active = activity change below about -75%, passing the limit was not always enough; inconclusive = no clear call, values can overlap the other calls;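 also: luminescence divided by OD600 gain over 9 h not by final OD600 alone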
JMH597 growth: retest: blocks Vibrio harveyi JMH597 growth; growth inhibition, % at 7.5 µM; 750 tested, 1% active; OD600 absorbance, 9 h; lacks LuxN and CqsS sensors; AID 2726; shares compounds with AI-2 QS modul;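 active = every replicate shows growth inhibition above 50%; inconclusive = at least half, but not all, replicates pass that cutoff; inactive = fewer than half of replicates pass it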
BB721 lum counter: retest counter-screen: luminescence loss in constitutive-on quorum sensing strain BB721; shares compounds with AI-2 QS modul; AID 2727; Vibrio harveyi BB721 luminescence, 9 h; inhibition, % at 7.5 µM; 750 tested, 95% active;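 active = inhibition above about 80% in every replicate, not just on average, limit read from the data; inconclusive = at least half of replicates past the limit, but not all; inactive = fewer than half of replicates past the limit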
BB721 growth rt: retest Vibrio harveyi BB721 growth inhibition. shares compounds with AI-2 QS modul. 750 tested, 3% active. OD600 absorbance, 9 h. AID 2728. growth inhibition, % at 7.5 µM;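 active = every replicate shows growth inhibition above 50%; inconclusive = at least half but not all replicates above 50% inhibition; inactive = under half of replicates above 50% inhibition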
JMH597 AI-2 mod: Vibrio harveyi AI-2 signaling luminescence modulation – JMH597 strain, confirmation; shares compounds with AI-2 QS modul; Vibrio harveyi JMH597 AI-2 quorum sensing luminescence, 9 h; luxN and CqsS knockout, AI-2 only; inhibition, % at 7.5 µM; 750 tested, 97% active; AID 2736;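 active = every replicate shows more than 75% inhibition of signal versus neutral control wells; inconclusive = half to three quarters of replicates exceed 75% inhibition; inactive = fewer than half of replicates exceed 75% inhibition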
Starred values were filed as active, the others as inactive. Only some compounds are listed: those with a hit (about 2.6% of all), similar ones and a draw of the others. Unless noted, no rule for the calls is given here.

How did COc1ccc(Cc2nc(-c3cccc(C)c3)no2)cc1 do in these assays?
PHOSPHO1 block: 3; PABP FP inh: inactive; ABCB6 inh 2: 102; eIF4H FP inh: -2; PABP1 MLLE inh: 5; AI-2 QS modul: -80*; JMH597 growth: 3; BB721 lum counter: 94*; BB721 growth rt: -259; JMH597 AI-2 mod: 96*

How did Cc1cc(F)ccc1C(O)c1ncc(-c2ccccc2F)[nH]1 (centres undefined) do in these assays?
ABCB6 inh 2: 101; PABP1 MLLE inh: -2

How did CCN(CC)S(=O)(=O)c1ccc(Oc2cccc(C(C)=O)c2)nc1 do in these assays?
PHOSPHO1 block: 8; PABP FP inh: inactive; ABCB6 inh 2: 86; eIF4H FP inh: 0; PABP1 MLLE inh: -6; AI-2 QS modul: -85*; JMH597 growth: 2; BB721 lum counter: 95*; BB721 growth rt: -8; JMH597 AI-2 mod: 96*

How did CC(C)(C)C(=O)Cn1nnc(-c2ccc(C(F)(F)F)cc2)n1 do in these assays?
PHOSPHO1 block: 42; PABP FP inh: inactive; ABCB6 inh 2: 97; eIF4H FP inh: -3; PABP1 MLLE inh: 1; AI-2 QS modul: -80*; JMH597 growth: -30; BB721 lum counter: 90*; BB721 growth rt: -1; JMH597 AI-2 mod: 93*

Results for CN1C(=O)S/C(=C/c2cccn2-c2cccc(C(=O)O)c2)C1=O ?
PHOSPHO1 block: 44; PABP FP inh: inactive; ABCB6 inh 2: 102; eIF4H FP inh: 20; PABP1 MLLE inh: 17; AI-2 QS modul: 30

Results for O=C(Nc1cccc2cccnc12)c1csc(COCCO)n1 ?
ABCB6 inh 2: 95; PABP1 MLLE inh: -1

How did Cc1nn(-c2nnc(C)c(=O)[nH]2)c(C)c1SCC(=O)Nc1ccc(F)cc1 do in these assays?
PHOSPHO1 block: 55; PABP FP inh: inactive; ABCB6 inh 2: 102; eIF4H FP inh: -2; PABP1 MLLE inh: 21; AI-2 QS modul: 25

What do the screens show for `Nc1[nH]c(C(=O)c2ccccc2)c(-c2ccccc2Cl)c1C(=O)c1ccccc1`?
ABCB6 inh 2: 122

What do the screens show for `CC1(C(=O)Nc2cccc3cccnc23)CCN1C(=O)CC1CC1` (centres undefined)?
ABCB6 inh 2: 99; PABP1 MLLE inh: 2

What do the screens show for `Cc1cc(C)cc(NC(=O)COC(=O)c2n[nH]c3ccccc23)c1`?
PHOSPHO1 block: 46; PABP FP inh: inactive; ABCB6 inh 2: 91; eIF4H FP inh: -4; PABP1 MLLE inh: -21; AI-2 QS modul: -89*; JMH597 growth: -8; BB721 lum counter: 96*; BB721 growth rt: -23; JMH597 AI-2 mod: 96*

Results for Cc1cccc(Oc2cnn(C(C)(C)C)c(=O)c2Cl)c1 ?
PHOSPHO1 block: 2; PABP FP inh: inactive; ABCB6 inh 2: 94; eIF4H FP inh: 4; PABP1 MLLE inh: 0; AI-2 QS modul: -92*; JMH597 growth: 21; BB721 lum counter: 96*; BB721 growth rt: -19; JMH597 AI-2 mod: 98*

What do the screens show for `O=C(NNS(=O)(=O)c1ccc(Cl)cc1)c1ccc(S(=O)(=O)N2CCCCC2)cc1`?
PHOSPHO1 block: -9; PABP FP inh: inactive; ABCB6 inh 2: 101; eIF4H FP inh: -11; PABP1 MLLE inh: -1; AI-2 QS modul: -97*; JMH597 growth: 10; BB721 lum counter: 100*; BB721 growth rt: -17; JMH597 AI-2 mod: 100*

What do the screens show for `CCCNC(=O)C1(C)CCCN(C(=O)c2ccc(F)cc2Cl)C1` (centres undefined)?
ABCB6 inh 2: 89; PABP1 MLLE inh: -1

What do the screens show for `COc1ccccc1CCn1cnc(Cc2ccccc2)c1C(C)C`?
ABCB6 inh 2: 119
